Reference: PubChem BioAssay AID687001 (Broad Institute, 2013)
Entries with a potency or affinity are not part of this list. Calls of active or inactive are those of the source.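 Rule for the calls: active = signal-lowering compounds whose fitted half-maximal concentration is at or below twice the top tested dose in every run; inconclusive = runs disagree, flat 30 to 70% inhibition, or poor curve fit; inactive = the rest.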

Each compound was assayed against Protein S100-A4 (Homo sapiens) (UniProt P26447) (assay: S100A4-myosin IIA binding inhibitor potency, dose response, biochemical, fluorescence polarization, cherry-picked hits (AID 687001)). Details: FP, S100A4/TAMRA-myosin IIA peptide binding; series mostly up to 11 µM.
Chain of Protein S100-A4 (Homo sapiens) (P26447 whole entry, looked up): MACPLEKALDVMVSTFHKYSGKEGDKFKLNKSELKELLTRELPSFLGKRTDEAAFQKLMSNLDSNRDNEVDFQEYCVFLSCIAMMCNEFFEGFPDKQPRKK

outcome, inactive:
COc1ccc(CNC(=O)CN2C(=O)c3ccccc3C2=O)cc1, CC(=O)Nc1ccc(NC(=O)C(C)OC(=O)CCCN=C2NS(=O)(=O)c3ccccc32)cc1 (configuration not stated), C[C@@H]1CN([C@@H](C)CO)C(=O)c2cc(NC(=O)CCCCCC(=O)Nc3ccccc3N)ccc2O[C@H]1CN(C)C(=O)Nc1ccc2c(c1)OCO2, CNc1nc(-c2ccc(S(=O)(=O)N3CCCCC3)cc2)cs1, O=S(=O)(NCCN1CCOCC1)c1ccc(-c2ccc(S(=O)(=O)NCCN3CCOCC3)cc2)cc1, O=C(/C=C/c1cccc(Cl)c1)NCCCN1CCOCC1, COc1ccc(C(CNC(=O)CNC(=O)c2ccc(F)cc2)N2CCCC2)cc1 (configuration not stated), Cc1cc(Br)ccc1NC(=O)CN(C)C(=O)c1ccc(-n2cncn2)c([N+](=O)[O-])c1, Cc1ccc([N+](=O)[O-])cc1N=Nc1c(C)[nH]n(C(N)=S)c1=O, COc1ccc(S(=O)(=O)Nc2ccc3c(c2)C(=O)N([C@H](C)CO)C[C@H](C)[C@H](CN(C)C(=O)Nc2ccccc2)OCCCC[C@H](C)O3)cc1, CC1CCCCC1NC(=O)CSc1nnc(-c2ccco2)n1N (configuration not stated), COC(=O)C(c1ccccc1)C(CC(=O)c1ccccc1)c1ccccc1 (configuration not stated), COc1cccc(-c2ccc([C@H]3[C@H](CO)N4CCCCN(CC5CC5)C[C@@H]34)cc2)c1, O=C(CCc1ccccc1)Nc1sc2c(c1C(=O)O)CCCC2, C=C[C@@H]1c2ccccc2N(S(=O)(=O)c2ccc(C)cc2)[C@H](c2ccccc2C(F)(F)F)C1(C#N)C#N, CC(=O)N1c2ccc(S(=O)(=O)N3CCC(C(=O)Nc4ncccc4C)CC3)cc2CC1C (configuration not stated), C=C(C)n1c(=O)n(Cc2ccccc2C)c2ccccc21, CCOC(=O)c1c(S(=O)(=O)N2CCCC(C(=O)Nc3ccc(C)cn3)C2)c(C)n(C)c1C (configuration not stated), COCCN(C(=O)COC(=O)COc1ccc2ccccc2c1)c1c(N)n(Cc2ccccc2)c(=O)[nH]c1=O, O=C(CCC1CCN(C(=O)c2ccco2)CC1)NCc1ccc(F)cc1, CCNC(=O)[C@H]1N[C@H]2c3ccc(-c4cccc(C(=O)N(C)C)c4)c(=O)n3C[C@H]2[C@@H]1CO, Nc1cccc2c(=O)[nH][nH]c(=O)c12
